Read-out in assay [1]: X-box binding protein 1 (XBP1), XBP1 (gene 7494)
Nature of the assay: LTEA_HepaRG_XBP1: Life Technologies and Expression Analysis (LTEA) Assay for X-box binding protein 1 (XBP1) using HepaRG (AID 2283540; active means hit-call score of the fitted dose curve at least 0.9, where 1 is the maximum; inactive means score below 0.9). To be noted: mRNA level, 48 h; actives raise or lower the signal. A digest of the protocol: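 HepaRG, 48 h exposure, 8-pt half-log CRC top 100 uM, 0.5% DMSO vehicle, duplicates. Readout: TaqMan qRT-PCR of XBP1 mRNA, housekeeping-normalised (ACTB/GAPDH/POLR2A); bidirectional fit vs DMSO baseline.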

Assay [2] in a line: LTEA_HepaRG_LDH_cytotoxicity: Cytotoxicity Assessment in the Life Technologies and Expression Analysis (LTEA) Assay (AID 2283563).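 On AC50: LDH activity released into spent culture medium as a marker of cell death.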 The method, boiled down:
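HepaRG (human liver line), 48 h exposure, 8-pt half-log series from 100 uM, 0.5% DMSO vehicle, duplicates. Read-out: LDH in spent medium. Positive-direction fit vs DMSO baseline.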

A short description of assay [3]: TOX21_p53_BLA_p2_viability: Viability Assessment in the Tox21 HCT-116 p53 Agonism Beta-lactamase Assay, Phase 2 (AID 2283591).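 Further: actives lower the ATP signal meaning cytotoxicity.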 The method, boiled down: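 HCT116 p53-bla cells, 4000/well, dosed after 5 h plating (217-fold dilution of DMSO stocks) and incubated 16 h at 37C. Viability taken as cellular ATP by CellTiter-Glo luminescence after 30 min RT; signal loss marks cytotoxicity.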

For assay [4], the target named is Cellular tumor antigen p53 (Homo sapiens) (UniProt P04637). Nature of the assay: TOX21_p53_BLA_p2_ratio: Tox21 HCT-116 p53 Agonism Beta-lactamase Assay, Ratio, Phase 2 (AID 2283592). The method, boiled down:
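Readout: blue/green (460/530 nm) FRET emission ratio after 2 h CCF4-AM loading at room temperature, excitation 405 nm. HCT116 p53 bla cells, 16 h compound exposure at 37C, 5% CO2; agonist direction fitted against DMSO baseline.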

Assay [5] in a line: TOX21_p53_BLA_p3_viability: Viability Assessment in the Tox21 HCT-116 p53 Agonism Beta-lactamase Assay, Phase 3 (AID 2283593).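 Further: cells exposed to compound for 16 h before reading.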 A digest of the protocol: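 HCT116 cells, 4000/well, dosed 5 h after plating by pin transfer (217-fold dilution from DMSO stock) and incubated 16 h at 37C, 5% CO2. Viability read as ATP luminescence with CellTiter-Glo after 30 min at room temperature.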

The target of assay [6] is Cellular tumor antigen p53 (Homo sapiens) (UniProt P04637). Nature of the assay: TOX21_p53_BLA_p3_ratio: Tox21 HCT-116 p53 Agonism Beta-lactamase Assay, Ratio, Phase 3 (AID 2283596). The method, boiled down:
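Cells were seeded at 4000/well, rested 5 h at 37C, then dosed with DMSO compound solutions (217-fold dilution) for 16 h. CCF4-AM substrate was loaded for 2 h at room temperature, and the 460/530 nm emission ratio was fitted for gain of signal versus DMSO.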

Assay [7] has the same target. Nature of the assay: TOX21_p53_BLA_p5_ratio: Tox21 HCT-116 p53 Agonism Beta-lactamase Assay, Ratio, Phase 5 (AID 2283599). The method, boiled down: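 HCT-116 p53-bla cells (4000/well) plated 5 h, dosed with compound (217-fold DMSO dilution) for 16 h at 37 C; CCF4-AM substrate 2 h at room temperature. Activity is the 460/530 nm emission ratio (405 nm excitation), fitted in gain-of-signal direction versus DMSO.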

Assay [8] shares this target. Nature of the assay: TOX21_p53_BLA_p4_ratio: Tox21 HCT-116 p53 Agonism Beta-lactamase Assay, Ratio, Phase 4 (AID 2283601). A digest of the protocol: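 HCT-116 p53 beta-lactamase reporter cells (4000/well) preincubated 5 h, then compound (217-fold dilution of DMSO stock) for 16 h at 37C. CCF4-AM substrate added 2 h at room temperature; 460/530 nm emission ratio fitted upward versus DMSO.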

The nature of assay [9]: Tanguay_ZF_120hpf_MORT_legacy: (Legacy) Oregon State University Tanguay Lab 120 Hour Post-fertilization zebrafish Assay for Mortality (AID 2283633).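 On AC50: fitted as increase in binary mortality versus DMSO negative control.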 The method, boiled down: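 Brightfield scoring of embryo death (binary) at 24 and 120 hpf; static exposure 6–120 hpf, 28C, sealed and foil-covered. Pronase-dechorionated 5D wild-type larvae, single embryo per well. DMSO 0.64% v/v; trimethyltin chloride 5uM positive control.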

Assay [10] in a line: Tanguay_ZF_120hpf_YSE_legacy: (Legacy) Oregon State University Tanguay Lab 120 Hour Post-fertilization zebrafish Assay for Yolk Sac Edema (AID 2283634). The method, boiled down: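 Binary brightfield scoring of yolk sac edema at 120 hpf; DMSO baseline, gain-of-signal fitting. Dechorionated 5D larvae, one per well, static exposure 6–120 hpf, 28C, 0.64% DMSO. Dead embryos not scored.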

A short description of assay [11]: Tanguay_ZF_120hpf_AXIS_legacy: (Legacy) Oregon State University Tanguay Lab 120 Hour Post-fertilization zebrafish Assay for Body Axis Malformation (AID 2283635).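 On AC50: potency for an increased fraction of larvae scored with body axis malformation.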 The method, boiled down:
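Embryos: 5D wild-type, pronase-dechorionated 4 hpf; static exposure 6–120 hpf, 28C, sealed, dark, 1 embryo/well, 0.64% DMSO. 120 hpf axis malformation scored present/absent; dead embryos excluded. Analysed as gain of signal vs DMSO.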

A short description of assay [12]: Tanguay_ZF_120hpf_EYE_legacy: (Legacy) Oregon State University Tanguay Lab 120 Hour Post-fertilization zebrafish Assay for Eye Malformation (AID 2283636).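 Further: binary presence or absence of eye malformation scored by brightfield in 120 hpf larvae.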 A digest of the protocol: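 5D wild-type embryos, pronase-dechorionated at 4 hpf; static exposure 6–120 hpf, 28C, dark; DMSO 0.64% final; 5uM trimethyltin chloride positive control. Binary eye-defect scoring at 120 hpf; dead embryos not scored.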

Assay [13] in a line: Tanguay_ZF_120hpf_SNOU_legacy: (Legacy) Oregon State University Tanguay Lab 120 Hour Post-fertilization zebrafish Assay for Snout Malformation (AID 2283637). A digest of the protocol: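 Binary brightfield scoring of snout malformation at 120 hpf. Dechorionated 5D wild-type embryos, one per well, static exposure from 6 hpf at 28C, sealed and dark; final DMSO 0.64% (vol/vol), DMSO as baseline; 5uM trimethyltin chloride positive control.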

Assay [14] is described as follows: Tanguay_ZF_120hpf_JAW_legacy: (Legacy) Oregon State University Tanguay Lab 120 Hour Post-fertilization zebrafish Assay for Jaw Malformation (AID 2283638). The method, boiled down:
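Binary jaw-malformation calls at 120 hpf by brightfield imaging; DMSO (0.64% v/v) = baseline. Embryos: 5D wild-type, pronase-dechorionated, one per well from 6 hpf, static exposure, 28C, sealed, dark.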

Assay [15] in a line: Tanguay_ZF_120hpf_PE_legacy: (Legacy) Oregon State University Tanguay Lab 120 Hour Post-fertilization zebrafish Assay for Pericardial Edema (AID 2283640).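 On AC50: potency for increased incidence of pericardial edema versus DMSO baseline.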 A digest of the protocol:
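Static waterborne exposure, 5D wild-type embryos, 28C, to 120 hpf; final DMSO 0.64% (vol/vol). Binary PE call at 120 hpf by brightfield; fitted upward vs DMSO baseline. 5uM trimethyltin chloride as positive control.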

Assay [16] can be described thus: Tanguay_ZF_120hpf_BRAI_legacy: (Legacy) Oregon State University Tanguay Lab 120 Hour Post-fertilization zebrafish Assay for Brain Malformation (AID 2283641). A digest of the protocol: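 Read-out: binary brain morphology call at 120 hpf (brightfield), fitted in gain-of-signal direction vs DMSO. Wild-type Tropical 5D embryos, static exposure, 28C, 0.64% DMSO final; 5uM trimethyltin chloride as positive control.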

Assay [17] in a line: ATG_XTT_Cytotoxicity: Cytotoxicity Assessment in the Attagene TRANS-FACTORIAL HepG2 Assay (AID 2283584). The method, boiled down: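 XTT readout of cell number in transfected HepG2 cells, 24 h post-dosing; DMSO serves as negative control and baseline, with activity taken as loss of viability signal.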
Assay [18] can be described thus: TOX21_p53_BLA_p4_viability: Viability Assessment in the Tox21 HCT-116 p53 Agonism Beta-lactamase Assay, Phase 4 (AID 2283597).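 Further: hits lower the luminescence signal meaning cytotoxicity.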 The method, boiled down: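 ATP content by CellTiter-Glo luminescence, 30 min RT, read after the beta-lactamase ratio step. Cells: HCT116, 4000/well, compound added after 5 h, exposure 16 h at 37C. Signal loss = reduced viability.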
Assay [19] can be described thus: TOX21_p53_BLA_p5_viability: Viability Assessment in the Tox21 HCT-116 p53 Agonism Beta-lactamase Assay, Phase 5 (AID 2283600). The method, boiled down:
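ATP luminescence (CellTiter-Glo, 30 min, RT) served as the viability read-out, with loss of signal indicating cytotoxicity. Compounds in DMSO were pinned at a 217-fold dilution onto 4000 cells/well and incubated 16 h, 37C.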

Assay [20] is described as follows: Tanguay_ZF_120hpf_OTIC_legacy: (Legacy) Oregon State University Tanguay Lab 120 Hour Post-fertilization zebrafish Assay for Otic Vesicle Malformation (AID 2283639). A digest of the protocol: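 Wild-type zebrafish larvae, whole-embryo exposure from early stage to 120 hpf at 28C. Binary brightfield scoring of otic vesicle morphology, fitted in the positive direction against the DMSO baseline.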

Consider 7 molecules from PubChem BioAssay (EPA / NIEHS).

In general, AC50 refers to the concentration giving half of the maximal activity seen.

Molecules are shown by their SMILES. Records with an inconclusive call do not appear. Activity calls are given as the source filed them. How the source made its calls, unless noted: active means hit-call score of the fitted dose curve at least 0.9, where 1 is the maximum; inconclusive means response in the unintended direction; inactive means score below 0.9.

Cellular tumor antigen p53 (Homo sapiens), sequence (P04637 whole entry, looked up): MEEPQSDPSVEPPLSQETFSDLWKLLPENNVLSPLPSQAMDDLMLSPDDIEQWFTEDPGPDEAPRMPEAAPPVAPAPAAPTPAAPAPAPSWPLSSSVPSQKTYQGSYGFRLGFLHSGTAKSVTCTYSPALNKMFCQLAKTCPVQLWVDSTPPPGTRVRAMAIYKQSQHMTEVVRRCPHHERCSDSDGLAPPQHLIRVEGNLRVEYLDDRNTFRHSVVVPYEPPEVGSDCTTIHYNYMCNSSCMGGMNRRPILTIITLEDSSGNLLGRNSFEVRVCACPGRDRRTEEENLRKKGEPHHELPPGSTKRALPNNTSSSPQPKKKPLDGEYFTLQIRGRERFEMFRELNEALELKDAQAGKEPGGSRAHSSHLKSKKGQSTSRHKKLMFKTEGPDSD

On to `COC(=O)NS(=O)(=O)c1ccc(N)cc1`, for which the outcome in assay [1], in assay [2], in [3], in assay [4], in assay [5] and in assay [6] was inactive. The result in assay [7], in assay [8], in assay [9], in [10], in assay [11] and in assay [12] was inactive. Moreover, the molecule was called inactive in assay [13], in [14], in assay [15] and in assay [16].
Take `N#Cc1c[nH]cc1-c1cccc2c1OC(F)(F)O2`: the result in assay [1], in [2], in [17], in assay [3], in assay [5] and in [18] was inactive. Besides, the result in assay [19], in assay [10], in [11], in [12], in assay [13] and in assay [14] was inactive. Moreover, the call in assay [15] and in assay [16] was inactive. The AC50 in assay [4] is 7.61 µM (active); in [6] it was 8.51 µM (active); in assay [7] it was 5.39 µM (active); in assay [8], 6.17 µM (active); in assay [9] it was 25.9 µM (active).
For the molecule `CO/N=C(/C1=NOCCO1)c1ccccc1Oc1ncnc(Oc2ccccc2Cl)c1F`, the outcome in assay [1], in [3], in assay [5], in assay [6], in assay [18] and in assay [7] was inactive. The result in assay [8], in [10], in assay [12], in assay [14] and in assay [16] was inactive. The AC50 was 33 µM (active) in [2]; 3.05 µM (active) in [4]; 2.4 µM (active) in assay [9]; 5.15 µM (active) in assay [11]; 0.936 µM (active) in assay [15].
`O=C(Nc1ccccc1-c1ccc(Cl)cc1)c1cccnc1Cl`: the molecule was called inactive in [1], in assay [2], in [3], in assay [4], in assay [5] and in assay [6]. The molecule was classed as inactive in [18], in assay [7], in assay [19], in assay [8], in assay [9] and in assay [10]. The result in assay [11], in assay [12], in assay [13], in [14], in assay [20] and in assay [15] was inactive. The call in [16] was inactive.
For `CC(C)NC(=O)N1CC(=O)N(c2cc(Cl)cc(Cl)c2)C1=O`, the AC50 in assay [1] is 14.8 µM (active). Moreover, the molecule was classed as inactive in [2], in assay [17], in assay [3], in assay [4], in assay [5] and in assay [6]. The outcome in assay [18], in [7], in [8], in assay [9], in [10] and in assay [11] was inactive. In addition, the molecule was called inactive in [12], in [13], in assay [14], in assay [20], in assay [15] and in assay [16].
In the case of `C=C(C)CN(CC)c1c([N+](=O)[O-])cc(C(F)(F)F)cc1[N+](=O)[O-]`, the molecule was classed as inactive in [1], in assay [2], in [17], in assay [3], in assay [4] and in [5]. In addition, the outcome in assay [6], in [7], in assay [9], in assay [10], in assay [11] and in assay [13] was inactive. For the same molecule, the result in [14], in [20], in assay [15] and in assay [16] was inactive. The AC50 in [8] is 0.000117 µM (active).
Turning to `CC1(C)CCC(=Cc2ccc(Cl)cc2)C1(O)Cn1cncn1` (centres undefined), the result in assay [1], in [2], in [3], in assay [4], in assay [5] and in assay [6] was inactive. Also, the molecule was classed as inactive in [18], in assay [7], in [19], in assay [8], in assay [9] and in assay [10]. The call in assay [11], in [12], in [14], in [20], in [15] and in [16] was inactive.
